# Assay results from article PMC5540273 (PLoS ONE, 2017).
# Key:
# Details in all cases: concentration: 1 μM,replicates: in singlicate; n = 1
# MAP3K15 = tested on: MAP3K15
# MAP3K1 = tested on: MAP3K1
# MAP3K2 = tested on: MAP3K2
# MAP3K3 = tested on: MAP3K3
# MAP3K4 = tested on: MAP3K4
# MAP4K2 = tested on: MAP4K2
# MAP4K3 = tested on: MAP4K3
# MAP4K4 = tested on: MAP4K4
# MAP4K5 = tested on: MAP4K5
# MAPKAPK2 = tested on: MAPKAPK2
# MAPKAPK5 = tested on: MAPKAPK5
# MARK1 = tested on: MARK1
# MARK2 = tested on: MARK2
# MARK3 = tested on: MARK3
# MARK4 = tested on: MARK4
# MAST1 = tested on: MAST1
# MEK1 = tested on: T1, MEK1
# T1 construct: gene MAP2K1
# MEK2 = tested on: T2, MEK2
# T2 construct: gene MAP2K2
# MEK3 = tested on: T3, MEK3
# T3 construct: gene MAP2K3
# MEK4 = tested on: T4, MEK4
# T4 construct: gene MAP2K4
# 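Also: KINOMEscan kinase panel screen.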
Structure (SMILES),%Inh (MAP3K15) [%],%Inh (MAP3K1) [%],%Inh (MAP3K2) [%],%Inh (MAP3K3) [%],%Inh (MAP3K4) [%],%Inh (MAP4K2) [%],%Inh (MAP4K3) [%],%Inh (MAP4K4) [%],%Inh (MAP4K5) [%],%Inh (MAPKAPK2) [%],%Inh (MAPKAPK5) [%],%Inh (MARK1) [%],%Inh (MARK2) [%],%Inh (MARK3) [%],%Inh (MARK4) [%],%Inh (MAST1) [%],%Inh (MEK1) [%],%Inh (MEK2) [%],%Inh (MEK3) [%],%Inh (MEK4) [%]
CCn1c(-c2nonc2N)nc2cncc(Br)c21 [SB-738004],18,10,0,0,3,40,0,3,0,10,0,0,21,0,6,53,22,29,49,0
COC(=O)c1cccc(NC(=O)NC2CCN(c3ccnc(Nc4cc(OC)c(OC)c(OC)c4)n3)C2)c1 (stereo not shown) [GSK1379767],0,0,0,0,7,0,3,15,35,0,0,0,0,0,7,15,0,17,0,26
CCn1c(-c2nonc2N)nc2cncc(CNC3CCNCC3)c21.Cl [SB-747651],3,6,13,0,14,0,0,0,0,19,0,0,0,2,0,21,0,1,16,40
C[C@@H](Oc1cc(-n2cnc3ccc(-c4ccncc4)cc32)sc1C(N)=O)c1ccccc1Cl [GSK483724],0,41,4,0,21,10,10,11,15,0,0,8,0,0,20,0,49,0,34,37
O=C(Nc1n[nH]c2cc(-c3ccco3)ccc12)C1CC1 [SB-737447],17,0,23,24,0,2,5,21,0,0,12,12,39,42,0,30,0,0,30,18
Cc1cccc2c(-c3ccncc3)c(-c3ccc(F)cc3)nn12.Cl [GW461487],100,13,19,0,20,0,0,9,0,0,0,0,0,0,0,0,39,0,0,52
C[C@@H]1CCN(C(=O)N2CCCC2)C[C@@H]1N(C)c1ncnc2[nH]ccc12,31,36,17,16,7,0,8,0,0,0,8,0,50,46,5,0,18,0,29,13
O=C1NCCc2[nH]c(-c3ccncc3)cc21,85,5,0,23,3,52,15,25,6,–,46,22,12,25,11,59,8,26,–,0
O=C(NCC1CC1)c1ccc(-c2cc(C(=O)NC3CC3)ccc2F)cc1 [GW810445],0,0,0,0,0,0,0,0,0,0,0,0,0,0,2,36,2,13,0,0
CS(=O)(=O)c1cccc(CNc2nc(Nc3ccc4c(c3)[C@@H]3C[C@@H]4CNC3=O)ncc2C(F)(F)F)c1,0,0,65,47,0,68,68,40,0,0,0,8,24,67,44,0,39,80,75,89
COc1cccc(CNC(=O)NC2CCN(c3ccnc(Nc4cc(OC)c(OC)c(OC)c4)n3)C2)c1 (stereo not shown) [GSK1379765],0,10,0,0,0,0,1,1,3,46,0,0,0,0,1,0,17,5,15,25
Cl.Nc1n[nH]c2cc(-c3ccccn3)ccc12 [GSK2189892],0,0,0,0,0,0,0,6,0,7,0,0,0,10,0,0,2,0,0,5
O=C(Nc1ccc(Oc2ccc3nc(NC(=O)C4CC4)cn3n2)c(F)c1)c1cccn(-c2ccccc2)c1=O,0,0,0,15,24,0,4,1,0,13,0,0,0,29,0,10,0,25,0,0
O=C(Nc1ccccc1)c1cccc(Oc2ccc3nccn3n2)c1,0,10,0,0,20,2,0,0,0,0,4,0,6,0,10,0,0,6,13,0
CC(C(=O)NC1CCN(c2ccnc(Nc3ccc(F)cc3)n2)C1)c1ccc(Cl)cc1 (stereo not shown) [GSK1379713],0,0,0,0,17,0,0,12,4,26,18,0,0,0,1,11,0,0,0,10
COc1cccc(C2=C(Nc3cccc(Cl)c3)C(=O)NC2=O)c1 [SB-341556],21,28,17,29,15,0,84,19,2,20,0,0,0,17,0,0,0,0,15,4
COC(=O)Nc1nc2cc(Oc3ccc(NC(=O)Nc4cc(C(F)(F)F)ccc4Cl)cc3)ccc2[nH]1.Cl [GW697465],0,14,0,0,1,0,0,12,23,14,0,0,0,0,0,14,25,0,0,4

Structure (SMILES),%Inh (MAP3K15) [%],%Inh (MAP3K1) [%],%Inh (MAP3K2) [%],%Inh (MAP3K3) [%],%Inh (MAP3K4) [%],%Inh (MAP4K2) [%],%Inh (MAP4K3) [%],%Inh (MAP4K4) [%],%Inh (MAP4K5) [%],%Inh (MAPKAPK2) [%],%Inh (MAPKAPK5) [%],%Inh (MARK1) [%],%Inh (MARK2) [%],%Inh (MARK3) [%],%Inh (MARK4) [%],%Inh (MAST1) [%],%Inh (MEK1) [%],%Inh (MEK2) [%],%Inh (MEK3) [%],%Inh (MEK4) [%]
CC(C)c1nc(-c2cccc(NS(=O)(=O)c3ccccc3)c2)c(-c2ccnc(Nc3ccc4c(c3)CN(C)CC4)n2)s1 [GSK1649598],30,6,98.5,84,79,0,96.9,95.5,98.9,0,0,31,0,14,3,0,52,77,17,99.5
CCCC(=O)Nc1n[nH]c2ncccc12 [SB-601436],29,0,5,34,11,5,0,0,0,16,5,0,0,0,0,0,0,13,21,14
CN(c1cccc(CNc2nc(Nc3ccc4c(c3)CC(=O)N4)ncc2C(F)(F)F)c1)S(C)(=O)=O,0,0,44,11,3,0,18,34,0,0,0,47,39,66,56,0,0,43,62,35
Cn1ccc2ncnc(Oc3ccc(NC(=O)Nc4cccc(C(F)(F)F)c4)c(F)c3)c21,0,0,0,18,13,0,20,17,40,22,0,13,9,8,0,0,0,29,3,0
CN1CCN(CCNc2nc3cc(Oc4ccc(NC(=O)Nc5cc(C(F)(F)F)ccc5F)cc4)ccc3[nH]2)CC1.Cl.Cl [GW768504],0,0,0,0,0,0,0,1,6,4,0,19,0,12,32,7,0,31,0,0
COC(=O)c1cccc(NC(=O)NC2CCN(c3ccnc(NCc4ccc(F)cc4)n3)CC2)c1 [GSK1379860],0,24,8,0,22,0,0,0,0,0,0,0,0,0,0,0,0,0,0,0
CN(c1ccc2c(c1)nc(NCc1ccc(F)cc1)n2C)c1ccnc(Nc2ccc(CS(C)(=O)=O)cc2)n1.Cl [GW813244],24,26,31,23,2,0,40,10,11,0,0,0,0,0,8,19,14,37,27,40
Cc1ccc(Nc2ccnc(Nc3ccc4c(c3)CS(=O)(=O)C4)n2)cc1O.Cl [GW579362],0,27,88,73,29,22,0,52,33,0,0,0,17,0,5,0,84,62,92,90.9
FC(F)(F)c1cc(Br)cc(Nc2nccc(-c3cnn4ncccc34)n2)c1 [GW810578],0,3,14,29,15,41,7,0,18,0,0,0,0,0,0,45,3,14,90.3,21
O=c1[nH]cc(-c2ccc(O)cc2)c2sc(-c3ccncc3)cc12 [GSK1033723],0,13,7,0,0,0,0,0,0,0,0,0,0,0,1,0,0,0,0,0
Cn1ccc2ncnc(Oc3ccc(NC(=O)Nc4cc(C(C)(C)C)on4)c(Cl)c3)c21,0,18,9,17,9,0,11,94,25,0,50,4,0,0,14,0,23,41,15,9
Nc1nccc(-c2ccc3c(N)n[nH]c3c2)n1 [GSK1034945],0,20,10,0,5,67,4,6,0,79,0,0,0,0,7,0,0,0,0,8
CN(c1ccccc1CNc1nc(Nc2ccc3c(c2)CC(=O)N3)ncc1C(F)(F)F)S(C)(=O)=O,0,0,61,63,6,17,42,0,13,0,0,53,37,80,67,0,1,0,93.1,84
Cc1ccc(C(=O)Nc2ccc(Oc3ccc4nc(NC(=O)C5CC5)cn4c3)c(F)c2)c(=O)n1-c1ccccc1,0,0,0,5,12,0,16,0,0,0,0,0,0,32,15,31,0,29,0,0
CC(=O)Nc1nc2cnc(Nc3cc(NC(=O)c4cccc(CC(C)(C)C#N)c4)ccc3C)nc2s1,22,13,0,36,0,0,0,7,0,0,14,8,3,0,8,53,6,6,0,25
Cc1ccc(CC(=O)N2CCc3cc(-c4cn(C)c5ncnc(N)c45)ccc32)cc1 [GSK2634758],0,10,55,22,90.3,3,96.7,0,77,6,0,2,0,0,12,8,0,0,0,22
